Screening data as filed in PubChem BioAssay.
TDP1 cell noCPT = qHTS for Inhibitors of human tyrosyl-DNA phosphodiesterase 1 (TDP1): qHTS in cells in absence of CPT | DT40 Tdp1-/- hTDP1 cells, no CPT, ATP luminescence, 48 h | Potency, µM (top dose mostly 46.2 µM), for the others: top-dose activity change, negative = growth inhibition, usual class: inhibitors | 420,000 tested, 15% active | AID 686978, 2013; note: % is set by controls: 0 for no effect and ±100 for the full control effect; nearly all actives have a fitted effect of over 55% in size
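Stably hTDP1-transfected Tdp1-null chicken DT40 cells were treated with library compounds minus camptothecin and grown for at least 48 hr at 37 °C, after which cellular ATP was quantified by luminescence.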
ClpP mod = qHTS Assay for Activators of ClpP. purified B. subtilis ClpP, FRET peptide cleavage, 20 min. Potency, µM (titrated, usually from 57.5 µM), for the others: top-dose activity change, negative = active. 340,000 tested, 1.9% active. ATP-dependent Clp protease proteolytic subunit (Bacillus subtilis (strain 168)), P80244; active = well fitted falling curve with a large enough effect; inconclusive = small, poorly fitted or top-dose-only effect; inactive = no such curve, though single readings can be large or run the other way; note: the source files actives as falling curves though it sought activators and does not explain the sign; nearly all actives have a fitted effect of over 65% in size
Target sequence (P80244 whole entry, looked up): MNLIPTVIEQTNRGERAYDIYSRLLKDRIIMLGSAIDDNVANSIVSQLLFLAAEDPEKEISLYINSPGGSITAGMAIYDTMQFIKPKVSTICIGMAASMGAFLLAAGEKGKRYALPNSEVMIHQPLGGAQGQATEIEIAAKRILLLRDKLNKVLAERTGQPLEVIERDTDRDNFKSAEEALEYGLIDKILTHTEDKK
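FRET quenching reversal measured ClpP activation: 10 microg/mL B. subtilis ClpP at pH 8 with the FRET-FV decapeptide, read at 430 nm after 320 nm excitation. The 20-min minus 0-min signal was scaled between DMSO/no-enzyme wells and ADEP (5.8 microM final).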
TDP1 inh = blocks human tyrosyl-DNA phosphodiesterase 1 | Potency, µM (titrated, usually from 130 µM), without a hit: top-dose activity change, negative = inhibition, most hits filed as inhibitors | 350,000 tested, 0.28% active | AID 485290 | recombinant TDP1, AlphaScreen DNA substrate cleavage | Q9NUW8; note: % is set by controls: 0 for no effect and ±100 for the full control effect; nearly all actives have a fitted effect of over 40% in size
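Signal: AlphaScreen proximity between streptavidin donor and anti-FITC acceptor beads on intact substrate. Reaction: Tdp1 1 nM, substrate 15 nM final, 5 min RT after 15 min compound preincubation.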
DT40 TDP1 CPT = growth inhibition of DT40 Tdp1-/-;hTDP1 cells with camptothecin (screen for TDP1 inhibitors); Potency, µM (top dose mostly 46.2 µM), for the others: top-dose activity change, negative = growth inhibition, usual class: inhibitors; AID 686979; 420,000 tested, 12% active; chicken DT40 Tdp1-/-;hTDP1 cells + 20 nM CPT, ATP luminescence, 48 h; note: % is set by controls: 0 for no effect and ±100 for the full control effect; nearly all actives have a fitted effect of over 55% in size
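Cell growth measured by CellTiter-Glo luminescence after a minimum 48 h, 37 C compound exposure with 20 nM CPT in Tdp1-knockout DT40 cells stably expressing hTDP1, seeded 400/well; qHTS titration format.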
Starred values were filed as active, the others as inactive; ? = inconclusive; · = no result given; ! = not active in a repeat; [ ] = remark or other dose. Hits are enriched below; roughly 17% of the tested compounds scored in any of these assays. Unless noted, calls come from the whole dose curve; as a rule, active = well fitted curve in the direction sought with a large enough effect; inconclusive = small, poorly fitted or top-dose-only effect, or another doubt; inactive = no such curve, though single readings can be large; an effect the other way counts as inactive or inconclusive. Potency is the fitted concentration of half-maximal effect.

SMILES	TDP1 cell noCPT	ClpP mod	TDP1 inh	DT40 TDP1 CPT
CCC1=Nc2cc(C(=O)NCCN3CCOCC3)ccc2Sc2ccc(C)cc21	-0.4%	-1.0%	7.5%	-9.9%
COc1ccc(NC(=O)c2ccco2)cc1NC(=O)c1ccco1	-8.2%	0.7%	-1.0%	-19.9%
O=c1c(O)c(-c2ccccc2)oc2cc(O)ccc12	?	·	13.2%[56.1 µM]	?
CCCN(CCC)CCNC(=O)C1CCN(Cc2nc(-c3ccc(Cl)cc3)oc2C)CC1	23.1µM*	-1.8%	2.0%	?
CC(C)CNC(=O)C(=O)NCCC1CCCCN1S(=O)(=O)c1cccs1 (configuration not stated)	-4.2%	-2.2%	-0.3%	-0.5%
OC[C@@H]1CN(Cc2ccccc2)C[C@H](n2cnc3c(NCc4ccco4)ncnc32)O1	-5.6%	-3.0%	·	-17.9%
C[C@@H]1CCC[C@@]2(O[C@@H](CCO)C[C@@H](O)[C@@H]2O)O1	-19.8%	-0.5%	·	-4.8%
O=C(O)c1cccc2c1C(=O)c1cc([N+](=O)[O-])ccc1-2	?	-1.6%	·	?
Cc1ccc(C2CC(c3cccc(C)c3)n3ncnc3N2)cc1 (configuration not stated)	?	-1.5%	4.9%	14.6µM*
Cc1ccc(C(=O)N2CCN3C(=O)c4ccccc4C23c2ccc(Cl)cc2)cc1 (configuration not stated)	10.3µM*	1.4%	3.8%	8.2µM*
COc1ccc(N2CC(C(=O)Nc3ccccc3C(=O)NCc3ccco3)CC2=O)cc1 (configuration not stated)	-9.0%	-1.4%	5.5%	-24.2%
CCCN(CCC)C(=O)C1CCCN(S(=O)(=O)c2ccc3c(c2)oc(=O)n3C)C1 (configuration not stated)	?	0.9%	2.9%	?
COc1ccccc1NC(=O)C1=C(C)Nc2nnnn2C1c1cccc(C)c1 (configuration not stated)	?	-0.7%	4.9%	?
COc1ccccc1NC(=O)C1=C(C)Nc2nc(-c3ccco3)nn2C1c1ccccc1F (configuration not stated)	?	-5.0%	·	16.4µM*
NC1=NC(=O)/C(=C/c2ccc(Br)cc2)S1	-3.3%	1.2%	·	-9.6%
CCOC(=O)N1CCN(Cc2ccc(O)c3ncccc23)CC1	0.651µM*	·	5.1%	0.581µM*
OC(CN1CCOCC1)c1ccccc1 (configuration not stated)	5.8%	0.9%	·	15.2%
OCc1ccccc1-c1cnc2cccnn12	-10.3%	4.3%	·	-1.4%
CCOC(=O)c1sc2nc(CC(=O)OC)nc(NCc3ccc(Cl)cc3)c2c1C	5.8µM*	14.1µM*	-5.3%	4.11µM*
Cc1ccccc1Cn1c(SCc2ccc(C(=O)NCCc3ccccc3)cc2)nc2ccncc21	20.6µM*	-15.3%	4.9%	20.6µM*
COC(=O)[C@@H]1C[C@@H](NC(=O)c2ccc(C(F)(F)F)cc2)CN1Cc1cccc(O)c1	-14.6%	·	·	-8.2%[9.04 µM]
COc1ccc(-c2cn3c(n2)sc2cc(C(=O)NCCCN4CCCCC4)ccc23)cc1	0.731µM*	?	-2.6%	1.03µM*
Cc1[nH]c2ccccc2c1/C=N/NC(=O)c1cc(-c2cccs2)[nH]n1	20.6µM*	-8.9%	5.7%	?
COc1ccc(-c2csc(NC(=O)c3ccc(C(C)(C)C)cc3)c2C(=O)O)cc1	3.26µM*	·	·	3.66µM*
COC(=O)c1ccc(NC(=O)CC2C(=O)N(c3ccc(Cl)cc3)C(=O)N2Cc2cccs2)cc1 (configuration not stated)	?	-2.5%	11.3%	23.1µM*
SMILES	TDP1 cell noCPT	ClpP mod	TDP1 inh	DT40 TDP1 CPT
COc1ccc(N2CCN(C(=S)NC(C)c3ccccc3)CC2)cc1 (configuration not stated)	14.6µM*	3.8%	4.8%	?
c1ccc(-c2nnc3oc(-c4cccs4)nn23)cc1	11.6µM*	-2.8%	·	23.1µM*
COC(=O)[C@H](C)NC(=O)C/C=C\[C@@H](C)[C@@H](CO)OC	·	·	2.6%[21 µM]	·
c1csc(-c2csc3ncnc(NCCCN4CCOCC4)c23)c1	13µM*	-0.6%	3.3%	16.4µM*
COc1ccccc1OCCn1c(=S)[nH]c2ccccc21	?	0.9%	5.0%	18.4µM*
Cc1ccc(NC(=O)Nc2cccnc2)cc1Cl	-5.9%	-2.0%	·	?
O=C(NNC(=O)c1ccc(SCC2CCCO2)c([N+](=O)[O-])c1)c1ccc(F)cc1 (configuration not stated)	20µM*	0.2%	4.7%	?
Nc1c(-c2nc(-c3ccncc3)no2)nnn1CC(=O)Nc1ccccc1	?	-0.6%	-11.3%	?
CCn1c(SCC(=O)N(C)C)nc2cc(S(=O)(=O)N3CCCCC3)ccc21	-19.6%	1.6%	5.4%	-18.6%
COc1cccc(C2c3[nH]c4ccccc4c3C[C@H]3C(=O)N(CCCCCO)CC(=O)N23)c1 (some centres not stated)	-7.8%	1.8%	·	-18.3%
FC(F)Sc1ccc(-n2c(-c3ccc(Cl)cc3)c[n+]3c2CCC3)cc1	14.6µM*	-6.9%	2.4%	11.6µM*
O=S1(=O)CCOCCCN1Cc1ccccc1Br	-27.7%	1.1%	·	29.1µM*!
Cc1ccc2c(c1)cc(C(=O)Nc1ccc(F)cc1F)n2C	7.31µM*	-0.7%	3.6%	?
COc1ccc2ccccc2c1-c1sc(Nc2ccccc2)n[n+]1-c1ccc(F)cc1	13µM*	-1.7%	·	20.6µM*
Cc1cc(C)c(NC(=O)CCn2c(=O)c3cccn3c3ccccc32)c(C)c1	16.4µM*	-4.7%	5.2%	?
CCCC(=O)N1CCCC1(C)C(=O)Nc1ccc2nc(C)ccc2c1 (configuration not stated)	7.4%	4.2%	·	-14.6%
CCC1CCCCN1CC(=O)Nc1cc(C)c2c(=O)oc3ccccc3c2n1 (configuration not stated)	-8.6%	-5.4%	-2.1%[12.3 µM]	18.1%
CCC(C(=O)N1CCN(c2cc(C)ccc2C)CC1)n1nc(C)n2c(cc3occc32)c1=O (configuration not stated)	?	-5.2%	10.1%	?
CC(C(=O)NCc1ccco1)n1nc(-c2ccccc2)c2cc(Cl)ccc21 (configuration not stated)	-26.0%	-7.0%	0.0%	?
COc1ccc(C(=O)Nc2nnc(SCc3cc(=O)c4cc(C)ccc4[nH]3)s2)cc1OC	?	-0.6%	5.4%	?
Cc1cc2c(=Cc3ccc(N(C)C)cc3)c3ccccc3n2[n+]1C	0.461µM*	-6.9%	·	0.517µM*
Cc1c(Cl)cccc1NC(=O)Cn1nnc(C(=O)NCc2cccs2)c1N	1.64µM*	·	2.5%	5.17µM*
CC(C)Oc1ccc(C(=O)NCCc2csc(-c3cccc(F)c3)n2)cc1	0.0%	-16.3%	-1.8%	-25.1%
CCOc1ncccc1C(=O)NCC(c1ccco1)N1CCCCC1 (configuration not stated)	?	5.1%	1.1%	20.6µM*
CC[C@@]1(c2ccccc2C)C(=O)N(C(=O)OC)N1C(=O)OC	?	0.1%	·	13µM*
